Measured values taken from PubChem BioAssay AID602127 (Broad Institute, 2011).
Results with a measured potency or affinity are listed apart. Calls of active or inactive are those of the source.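 Rule for the calls: active = every repeat test judged active, meaning a falling signal with potency within twice the top valid dose; inconclusive = repeat tests disagree on the call; inactive = every repeat test inactive, including signal moving upward.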

Target: Cyclin-dependent kinase 2 (Homo sapiens) (UniProt P24941)
Test: inhibition of human CDK2/cyclin A – biochemical, cherry-picked samples, selectivity assay for Dyrk1A inhibitor project, dose response (AID 602127)
Settings: ADP-Glo luminescence, 60 min; series mostly up to 10 µM

SMILES	outcome
Cc1noc(NS(=O)(=O)c2ccc(NC(=O)c3oc4ccc(Cl)cc4c3C)cc2)c1C	inactive
CCCC(=O)Nc1nc(-c2ccc3c(c2)OCCO3)cs1	inactive
CCN(Cc1cccs1)c1ncnc2ccc(-c3ccc4c(c3)OCO4)cc12	inactive
CCOC(=O)c1ccc(-c2ccc3ncnc(NCc4ccc(C)o4)c3c2)o1	inactive
Clc1ccc(CNc2cc(-c3ccc4c(c3)OCO4)ncn2)cc1	inactive
c1cncc(-c2nc(NCc3ccco3)c3ccccc3n2)c1	inactive
Cc1ccnc(NC(=O)c2cccc(S(=O)(=O)N3CCN(c4ccccc4)CC3)c2)c1	inactive
NC(=O)c1c(NC(=O)c2ccc(N3C(=O)CCC3=O)cc2)sc2c1CCCC2	inactive
Cc1ccc(CNc2ncnc3ccc(-c4ccoc4C)cc23)o1	inactive
O=C(Nc1nc(-c2ccncc2)cs1)c1ccco1	inactive
COc1cccc(Nc2ncnc3sc(C)cc23)c1	inactive
COc1ccc(-c2[nH]ncc2-c2ccc3c(c2)OCCO3)c(O)c1	inactive
c1nc(NCC2CCCC2)c2cc(-c3ccc4c(c3)OCO4)ccc2n1	inactive
CN(C)S(=O)(=O)c1ccc(Cl)c(C(=O)Nc2cccc3ncccc23)c1	inactive
COc1cccc(NC(=O)c2sc(NC(=O)c3ccncc3)nc2C)c1	inactive
COc1ccc(-c2cc(NCCc3ccncc3)n3ncnc3n2)cc1	inactive

SMILES	outcome
CN(Cc1cccs1)c1ncnc2ccc(-c3ccc4c(c3)OCO4)cc12	inactive
c1cncc(CNc2ccnc(-c3ccc4[nH]ncc4c3)n2)c1	inactive
FC(F)(F)c1cccc(Nc2nccc(-c3ccc4c(c3)OCO4)n2)c1	inactive
COc1cccc(-c2sc3ccccc3c2-c2ccc(OCCN3CCCC3)cc2)c1	inactive
c1csc(CCNc2ncnc3ccc(-c4ccc5c(c4)OCO5)cc23)c1	inactive
COc1ccc(C(=O)c2sc(Nc3ccccc3F)nc2N)cc1	inactive
Clc1ccc(CNc2nccc(-c3ccc4[nH]ncc4c3)n2)cc1Cl	inactive
Clc1ccc(CNc2nccc(-c3ccc4cn[nH]c4c3)n2)cc1Cl	inactive
CC(Nc1nc(-c2cccnc2)nc2ccccc12)c1ccc(F)cc1 (stereo unspecified)	inactive
Clc1ccccc1-c1ccc2ncnc(NCc3ccc4c(c3)OCO4)c2c1	inactive
Cc1nc(CNc2ncnc3ccc(-c4ccc5c(c4)OCO5)cc23)cs1	inactive
Cc1noc(CN(C)c2ncnc3ccc(-c4ccc5c(c4)OCO5)cc23)n1	inactive
c1cc(-c2ccc3c(c2)OCO3)nc(Nc2ccc3c(c2)OCO3)n1	inactive
Cc1noc(NS(=O)(=O)c2ccc(NC(=O)c3oc4ccc(F)cc4c3C)cc2)c1C	inactive
O=C(NCc1ccco1)c1sc2ccccc2c1Cl	inactive
